Data published in the supplement of paper PMC6522484.
± gives the standard deviation of the averaged measurements.

Legend:
DLD1 [1] = assay: cell viability (CellTiter-Glo) relative to plate median (fraction of plate median); higher = more viable cells; details: 5 µM; treatment time 24 h; reporter: 7TFP
Outline: (§1)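 For this screen, colorectal cancer cell lines carrying stable lentiviral TCF/Wnt firefly luciferase reporters, either 7TFP or TCF4/Wnt, were seeded into 384-well plates. A day's wait of 24 h preceded addition of library compounds at a final 5 µM, which stayed on the cells for 24 h. Firefly luciferase or CellTiterGlo luminescence, read on parallel plates, was normalised to the plate median per well, and the reported value is the mean of two independent replicates.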

HCT116 = assay: as above; details: 5 µM; treatment time 24 h; reporter: TCF4/Wnt
Outline: as §1

SW480 [2] = assay: as above; details: 5 µM; treatment time 24 h; reporter: 7TFP
Outline: as §1

DLD1 [3] = assay: TCF/Wnt firefly luciferase reporter signal relative to plate median (fraction of plate median); higher = higher Wnt reporter signal; details: 5 µM; treatment time 24 h; reporter: 7TFP
Outline: as §1

SW480 [4] = assay: as above; details: 5 µM; treatment time 24 h; reporter: 7TFP
Outline: as §1

| Structure (SMILES) | cell viability (DLD1 [1]) | cell viability (HCT116) | cell viability (SW480 [2]) | TCF/Wnt firefly luciferase reporter signal (DLD1 [3]) | TCF/Wnt firefly luciferase reporter signal (SW480 [4]) |
| --- | --- | --- | --- | --- | --- |
| Nc1ccncc1 | 1.025 ± 0.0071 | 1.07 ± 0.028 | 1 ± 0.1 | 1.03 ± 0.054 | 1.13 ± 0.071 |
| C[C@H]1O[C@H](O[C@H]2[C@H](O)[C@@H](O)[C@@H](O)[C@H](O)[C@@H]2O)[C@@H](N)C[C@@H]1NC(=N)C(=O)O | 0.989 ± 0.086 | 1.06 ± 0.035 | 1.035 ± 0.0071 | 1.03 ± 0.028 | 0.949 ± 0.086 |
| CN1[C@@H]2CC[C@H]1C[C@@H](OC(=O)[C@H](CO)c1ccccc1)C2 | 1.06 ± 0.14 | 1.09 | 1 ± 0.086 | 0.974 ± 0.11 | 1.05 ± 0.028 |
| N#Cc1c(Cl)c(Cl)c(Cl)c(C#N)c1Cl | 0.687 ± 0.075 | 0.465 ± 0.13 | 1.01 ± 0.052 | 0.293 ± 0.14 | 0.286 ± 0.15 |
| COC[C@]12CN(C=O)[C@@H]3[C@@H]4[C@H](OC)[C@H]1[C@@]3([C@@H](OC)C[C@H]2O)[C@@H]1C[C@@]2(O)[C@H](OC(=O)c3ccccc3)[C@@H]1[C@]4(OC(C)=O)[C@@H](O)[C@@H]2OC | 1.01 ± 0.057 | 1.17 ± 0.057 | 1.05 ± 0.071 | 0.934 ± 0.15 | 1.02 ± 0.052 |
| C=CCN1CC[C@]23c4c5ccc(O)c4O[C@H]2C(=O)CC[C@@]3(O)[C@H]1C5 | 1.04 ± 0.05 | 0.936 ± 0.011 | 1.08 ± 0.014 | 0.959 ± 0.011 | 0.918 ± 0.019 |
| CC(C)N(CCC(C(N)=O)(c1ccccc1)c1ccccn1)C(C)C (stereo not given) | 0.914 ± 0.077 | 0.964 ± 0.029 | 0.981 ± 0.011 | 1.16 ± 0.071 | 1.13 ± 0.014 |
| C[C@@H]1O[C@@H](O[C@H]2CC[C@]3(C=O)[C@H]4CC[C@]5(C)[C@@H](C6=CC(=O)OC6)CC[C@]5(O)[C@@H]4CC[C@]3(O)C2)[C@H](O)[C@H](O)[C@H]1O | 0.885 ± 0.13 | 0.4 ± 0.12 | 0.913 ± 0.025 | 0.178 ± 0.15 | 0.263 ± 0.043 |
| O=C1C[C@@H]2OCC=C3CN4CC[C@]56c7ccccc7N1[C@H]5[C@H]2[C@H]3C[C@H]46 | 1.06 ± 0.14 | 0.963 ± 0.015 | 1.05 ± 0.071 | 0.927 ± 0.044 | 0.997 ± 0.089 |
| CC[C@@]1(O)C[C@H](O)c2c(cc3c(c2O)C(=O)c2c(O)ccc(O)c2C3=O)[C@H]1C(=O)OC | 1.02 ± 0.067 | 1.05 ± 0.035 | 1.01 ± 0.03 | 1.08 ± 0.021 | 0.908 ± 0.12 |
| CC[C@@H](C)C(=O)O[C@H]1[C@H](O)[C@H]2[C@@H](CN3C[C@@H](C)CC[C@H]3[C@@]2(C)O)[C@@H]2C[C@]34O[C@]5(O)[C@@H](OC(=O)[C@](C)(O)[C@@H](C)O)CC[C@@]3(C)[C@@H]5[C@@H](OC(C)=O)[C@@H](OC(C)=O)[C@H]4[C@@]21O (stereo in doubt) | 1.03 ± 0.035 | 1.17 ± 0.085 | 1.08 ± 0.028 | 1.18 ± 0.092 | 1.08 ± 0.071 |
| CCOP(=S)(OCC)Oc1ccc2c(C)c(Cl)c(=O)oc2c1 | 0.989 ± 0.044 | 0.983 ± 0.14 | 0.9335 ± 0.005 | 0.928 ± 0.04 | 0.89 ± 0.012 |
| O=C1C=CC(=O)c2ccccc21 | 0.9965 ± 0.005 | 1.05 ± 0.042 | 0.989 ± 0.12 | 1.13 ± 0.057 | 0.963 ± 0.047 |
| c1cncc([C@@H]2CCCCN2)c1 | 0.993 ± 0.011 | 0.952 ± 0.17 | 0.9635 ± 0.0078 | 0.971 ± 0.11 | 0.927 ± 0.044 |
| COc1cc2c(cc1OC)[C@@H]1C(=O)c3ccc4oc(C(C)C)cc4c3O[C@@H]1CO2 | 0.923 ± 0.052 | 0.875 ± 0.14 | 0.75 ± 0.021 | 0.974 ± 0.028 | 0.749 ± 0.052 |
| COc1ccc2[nH]cc(CCN)c2c1 | 1.09 ± 0.078 | 1.06 ± 0.086 | 1.04 ± 0.093 | 0.924 ± 0.095 | 1.06 ± 0.014 |
| COc1cccc(C=O)c1OC | 1.01 ± 0.022 | 1.1 ± 0.15 | 1 ± 0.043 | 1.03 ± 0.073 | 0.914 ± 0.088 |
| CCn1cc(C(=O)O)c(=O)c2cc3c(cc21)OCO3 | 0.96 ± 0.016 | 0.949 ± 0.031 | 0.847 ± 0.27 | 0.893 ± 0.058 | 1 ± 0.11 |
| Nc1ccccc1C(=O)O [Anthranilic acid] | 0.906 ± 0.16 | 1 ± 0.037 | 0.98 ± 0.015 | 0.89 ± 0.044 | 1.04 ± 0.057 |
| OCC(O)Cc1ccc2c(c1)OCO2 (stereo not given) | 1.03 ± 0.095 | 1.04 ± 0.014 | 1.02 ± 0.033 | 0.922 ± 0.091 | 0.985 ± 0.036 |
| N[C@@H]1C[C@H]1c1ccccc1.N[C@H]1C[C@@H]1c1ccccc1 | 1.02 ± 0.059 | 0.959 ± 0.0042 | 0.956 ± 0.033 | 1.05 ± 0.17 | 0.892 ± 0.12 |
| O=C(NC(=O)c1c(F)cccc1F)Nc1cc(Cl)c(OC(F)(F)C(F)C(F)(F)F)cc1Cl (stereo not given) | 0.985 ± 0.05 | 0.984 ± 0.066 | 0.987 ± 0.013 | 0.907 ± 0.028 | 1.03 |
| c1ccc2c(c1)sc1ccccc12 | 1 ± 0.026 | 0.97 ± 0.11 | 1.01 ± 0.049 | 0.867 ± 0.033 | 0.935 ± 0.036 |
| CNc1ccc(C(=O)CC(O)CCC(C)C2OC(=O)CC(O)CC(=O)CC(O)CC(O)CC(O)CC(O)CC3(O)CC(O)C(C(=O)OC)C(CC(O[C@@H]4O[C@H](C)[C@@H](O)[C@H](N)[C@@H]4O)/C=C/C=C/C=C/C=C/C=C/C=C/C=C/C2C)O3)cc1.COC(=O)C1C(O)CC2(O)CC(O)CC(O)CC(O)CC(O)CC(=O)CC(O)CC(=O)OC(C(C)CCC(O)CC(=O)c3ccc(N)cc3)C(C)/C=C/C=C/C=C/C=C/C=C/C=C/C=C/C(O[C@@H]3O[C@H](C)[C@@H](O)[C@H](N)[C@@H]3O)CC1O2 (stereo not given in full) | 0.932 ± 0.096 | 0.959 ± 0.011 | 0.962 ± 0.0085 | 0.85 ± 0.088 | 0.908 ± 0.023 |
| O=C1c2ccccc2-c2cccc3cccc1c23 | 1 ± 0.084 | 0.852 ± 0.088 | 0.991 ± 0.028 | 0.912 ± 0.056 | 0.987 ± 0.033 |
| Oc1ccc(Cl)cc1 | 1.06 ± 0.064 | 0.892 ± 0.025 | 0.961 ± 0.04 | 1.03 ± 0.042 | 1.115 ± 0.0071 |
| C=C(C)[C@H]1Cc2c(ccc3c2O[C@@H]2COc4cc(OC)c(OC)cc4[C@@H]2C3=O)O1 | 0.851 ± 0.054 | 0.637 ± 0.11 | 1.01 ± 0.05 | 0.738 ± 0.04 | 0.753 ± 0.17 |
